Assay results taken from PubChem BioAssay AID999 (SRMLSC, 2007).
Values without a mark were called inactive.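 The calls were made as follows: active = viability at or below 21.59%, 3 SD under the median of tested compounds; inactive = the rest.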

Assay: growth suppression of PTEN-null HCT116 cells, cell-based, validation, diverse DP compound set (AID 999);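 also: 100% = median luminescence of untreated cell control wells and 0% = no signal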
Settings: CellTiter-Glo, 60 h, at 10 µM, active compounds read low

O=C(O)c1cc([N+](=O)[O-])ccc1NCCCc1ccccc1
viability: 94.2%

CCOC(=O)c1ncn2c1CN(C)C(=O)c1cc(F)ccc1-2
viability: 95.3%

O=c1[nH]cnc2ccccc12
viability: 82.7%

C=C1CC[C@H](O)C/C1=C/C=C1\CCC[C@]2(C)[C@@H]([C@H](C)CCCC(C)C)CC[C@@H]12
viability: 92.4%

O=c1[nH]c(=O)n(C2CCCO2)cc1F (stereo not drawn)
viability: 101%

O=C1OC2(c3ccc(O)cc3Oc3cc(O)ccc32)c2ccccc21
viability: 96%

Cc1c2oc3c(C)ccc(C(=O)N[C@@H]4C(=O)N[C@H](C(C)C)C(=O)N5CCC[C@H]5C(=O)N(C)CC(=O)N(C)[C@@H](C(C)C)C(=O)O[C@@H]4C)c3nc-2c(C(=O)N[C@@H]2C(=O)N[C@H](C(C)C)C(=O)N3CCC[C@H]3C(=O)N(C)CC(=O)N(C)[C@@H](C(C)C)C(=O)O[C@@H]2C)c(N)c1=O
viability: 43.2%

COc1cc(Cc2cnc(N)nc2N)cc(OC)c1OC
viability: 102%

NC(=NCc1ccccc1)NC(=O)c1nc(Cl)c(N)nc1N
viability: 77.3%

CC(C)C[C@H]1C(=O)N2CCC[C@H]2[C@]2(O)O[C@](NC(=O)[C@@H]3C=C4c5cccc6[nH]c(Br)c(c56)C[C@H]4N(C)C3)(C(C)C)C(=O)N12
viability: 76.4%

NS(=O)(=O)c1cc(C(=O)O)c(NCc2ccco2)cc1Cl
viability: 104%

COC(=O)C1=C(C)NC(C)=C(C(=O)OCCNCc2ccccc2)C1c1cccc([N+](=O)[O-])c1 (stereo not drawn)
viability: 65.3%

CC1=C(/C=C/C(C)=C/C=C/C(C)=C/C(=O)O)C(C)(C)CCC1
viability: 93.7%

C[C@]12CCC(=O)C=C1CC[C@@H]1[C@@H]2[C@@H](O)C[C@@]2(C)[C@H]1CC[C@]2(O)C(=O)CO
viability: 99.2%

COC(=O)CCc1c(C)[nH]c(C(=O)OCc2ccccc2)c1C
viability: 97.7%

CN1C2CCC1CC(OC(=O)C(CO)c1ccccc1)C2 (stereo not drawn)
viability: 94.2%

C[C@H](CCC(=O)O)[C@H]1CC[C@H]2[C@@H]3CC[C@@H]4C[C@H](O)CC[C@]4(C)[C@H]3CC[C@]12C
viability: 97.2%

[O][C@H]1[C@@H](O)[C@@H](CO)O[C@@H](O[C@@H]2[C@@H]3OC[C@H]2O[C@H](O[C@@H]2[C@@H](O)[C@H](C[C@@H]4[C@@H]5OC[C@H]4O[CH][C@@H]5O)O[C@H](CO)[C@@H]2OS(=O)(=O)O)[C@@H]3OS(=O)(=O)O)[C@@H]1O
viability: 100%
